Assay outcomes as filed in PubChem BioAssay.
CCHF vOTU inh-1: blocks the CCHF virus ovarian tumor domain protease. CCHFV vOTU protease, Pep-AMC fluorescence. inhibition, % at 11.5 µM. 370,000 tested, 0.55% active; further: 0% = vehicle wells with enzyme and 100% = no enzyme wells
Mtb betalactam: beta-lactam sensitization of Mtb H37Rv; M. tuberculosis H37Rv growth with meropenem, percent inhibition; inhibition, % at 25 µM; 330,000 tested, 0.27% active; AID 434955; call rule not given here;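 further: growth measured after seven days incubation then overnight dye step; 0% = bacteria only wells and 100% = bacteria with antibiotic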
GDH-TPI inh: GDH-TPI coupled enzyme inhibition counter-screen | GDH-TPI coupled enzyme counterscreen, NADH absorbance | inhibition, % at 4.8 µM | 360,000 tested, 1.2% active;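 further: 0% = DMSO wells and 100% = wells lacking the enzyme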
MazEF act: activators of E. coli MazEF toxin-antitoxin RNase; FAM/BHQ RNA-DNA oligo cleavage fluorescence, 5 h; activation, % at 20 µM; 350,000 tested, 0.32% active; AID 504720; in the data active means activation above about 50%
Target sequence (P0AE70 whole entry, looked up): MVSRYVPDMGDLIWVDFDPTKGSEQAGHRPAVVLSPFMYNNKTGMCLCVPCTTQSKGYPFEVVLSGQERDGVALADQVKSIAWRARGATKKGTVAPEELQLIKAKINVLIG
FBA Mtb inh: Mtb fructose-bisphosphate aldolase inhibition; purified M. tuberculosis FBA, fluorescence read-out; AID 588726; 360,000 tested, 2.3% active; inhibition, % at 1 µM; in the data active means inhibition above about 27%;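 further: 0% = vehicle and 100% = reference inhibitor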
Target sequence (P9WQA3 whole entry, looked up): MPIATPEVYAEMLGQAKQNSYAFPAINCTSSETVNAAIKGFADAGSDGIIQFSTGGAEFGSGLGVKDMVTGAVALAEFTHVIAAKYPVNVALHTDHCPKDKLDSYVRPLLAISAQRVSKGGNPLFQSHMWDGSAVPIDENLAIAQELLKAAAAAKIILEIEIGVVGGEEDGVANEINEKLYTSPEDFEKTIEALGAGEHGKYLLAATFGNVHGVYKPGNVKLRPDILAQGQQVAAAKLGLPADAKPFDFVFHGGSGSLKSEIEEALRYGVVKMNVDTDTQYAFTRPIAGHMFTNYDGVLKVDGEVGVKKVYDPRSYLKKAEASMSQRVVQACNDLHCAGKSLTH
CCHF vOTU inh-2: confirmation of CCHF virus vOTU protease inhibitors. inhibition, % at 11.5 µM. shares compounds with CCHF vOTU inh-1. Recombinant CCHFV vOTU, Pep-AMC fluorescence. AID 686976. 1,900 tested, 17% active
Active calls of the source: *; ? = inconclusive; · = no result given. In the library only some 4% were active in any assay of this set; here they are far more common. Unless noted, no stated cut-off is given here; in the data, active means inhibition above about 30%; inactive means the rest.

SMILES	CCHF vOTU inh-1	Mtb betalactam	GDH-TPI inh	MazEF act	FBA Mtb inh	CCHF vOTU inh-2
COc1cc([N+](=O)[O-])ccc1NC(=S)Nc1cccc(C(=O)O)c1	30.9*	0.6	3.7	-2.2	6.9	-12.8
Cc1ccc(C(O)c2ncc(-c3ccc(F)cc3)[nH]2)c(C)c1 (stereo not given)	31.4*	·	-1.8	·	-0.9	-22.3
O=C1C(Cl)=C(NCc2cccnc2)C(=O)c2ccccc21	70.0*	83.7	9.3	3.1	-4.4	62.0*
O=C(Nc1c(-c2ccc3c(c2)OCO3)[nH][nH]c1=O)c1ccccc1	42.3*	·	·	·	5.3	-5.9
Cc1ccc(-c2cc(N)n3nc(-c4ccc(C)cc4)cc3n2)cc1	-2.3	4.2	9.4	3.9	26.9	·
COc1ccc(OCc2cc(C(=O)NC3CCOC(C)(C)C3)no2)c2ccccc12 (stereo not given)	43.1*	3.0	6.5	·	6.8	21.8
O=C(O)CN1C(=O)/C(=C\c2cc(Br)ccc2OCc2ccc(F)cc2)SC1=S	31.3*	1.3	12.7	-9.9	-1.2	24.9
COC(=O)C1=C(C)N(Cc2ccc(C(F)(F)F)cc2)C(=NCc2ccc(C(F)(F)F)cc2)NC1c1ccccc1C(F)(F)F (stereo not given)	12.1	·	·	·	·	·
CCC1=Nc2cc(C(=O)NCCN3CCOCC3)ccc2Sc2ccc(Br)cc21	-2.6	-2.5	6.5	1.0	-2.3	·
O=C(CCNC(=O)c1ccc(Br)cc1)NC1CCCCCC1	36.7*	2.4	16.7	3.7	6.4	-3.4
COc1ccc(/C=C2/SC(=S)N(c3ccc(S(=O)(=O)Nc4nccs4)cc3)C2=O)cc1	13.5	0.5	12.2	-15.5	-6.5	·
O=C(O)c1[nH]c2ccccc2c1C(c1cc(Br)ccc1O)c1c(C(=O)O)[nH]c2ccccc12	34.9*	-0.7	20.8	-0.8	5.4	11.9
CCc1cc(=O)oc2c(C)c(OC(C)C(=O)NCC3CCC(C(=O)O)CC3)ccc12 (stereo not given)	7.6	1.9	5.9	-3.7	7.4	·
COc1ccc(S(=O)(=O)N(C)C[C@@H]2Oc3cc(C#CC4CCCCC4)ccc3S(=O)(=O)N([C@@H](C)CO)C[C@@H]2C)cc1	31.5*	·	16.5	-9.1	2.1	-8.4
Cc1c(CCC(=O)O)c(=O)oc2cc3oc4c(c3cc12)CCCC4	-16.9	2.3	11.4	3.9	5.3	·
O=[N+]([O-])c1ccc(OC(F)F)c(/C=N/n2cnnc2)c1	17.5	-0.4	-1.3	5.3	-2.3	·
CCCCC(=Nc1ccc(N)cc1)C1=C(O)C(C(=O)OC)C(C)(C)CC1=O (stereo not given)	91.9*	41.7	25.0	1.7	-0.7	7.9
C#CCNC(=O)C[C@H]1C[C@@]2(C(=O)OC)C(=C[C@H](C(C)C)O[C@@H]2C2CC2)N(Cc2ccc(Cl)cc2Cl)C1=O	9.4	·	·	·	·	·
O=C(CSc1nnc(-c2cccnc2)n1Cc1ccco1)Nc1ccc(Cl)cc1	-6.5	·	·	·	·	·
COc1ccc(/C=C(/NC(=O)c2ccc([N+](=O)[O-])cc2)C(=O)NCCCN(C)C)cc1	3.6	-4.7	3.3	10.6	-2.7	·
O=S(=O)(Nc1cc(Sc2ncn[nH]2)c(O)c2ccccc12)c1ccccc1	104.6*	·	-3.1	-17.2	-2.9	96.8*
O=S1(=O)c2c(NCc3ccco3)cccc2Oc2ccccc2CN1Cc1cn(Cc2ccccc2C(F)(F)F)nn1	1.4	·	·	·	·	·
Cc1ccc(C)c(S(=O)(=O)Nc2ccc(O)c3ccccc23)c1	62.3*	7.2	14.4	1.4	0.8	-8.0
CCOc1ccc(C=Nn2c(-c3ccc(F)cc3)n[nH]c2=S)cc1	5.1	·	·	·	·	·
Cc1cc(C)n(C(=O)c2ccc(C)o2)n1	10.3	-5.4	6.7	12.3	5.3	·
SMILES	CCHF vOTU inh-1	Mtb betalactam	GDH-TPI inh	MazEF act	FBA Mtb inh	CCHF vOTU inh-2
COC(=O)[C@]1(CNC(=O)C(C)(C)C)CC(=O)N(Cc2ccc(Cl)cc2)[C@@H]1c1ccc(OC)cc1	4.0	·	·	·	·	·
CN(C)c1ccc(N=Cc2cccn2C)cc1	42.1*	-5.5	-3.1	8.3	-3.6	-12.6
CCCCc1c(-c2ccc(F)cc2F)ncn1CCc1ccccc1OC	40.4*	·	·	·	·	5.0
Cc1ccc(O)c(N=CC2=C(O)c3ccccc3C2=O)c1	30.5*	22.1	19.8	7.7	-3.4	10.4
Nn1cnnc1N/N=C/c1ccc(Cl)c([N+](=O)[O-])c1	99.2*	-5.1	-3.1	3.0	-12.2	10.5
COc1ccc(-n2c(SCC(=O)Nc3ccccc3-c3ccccc3)nnc2-c2ccccn2)cc1	14.6	·	·	·	·	·
O=C(NCCCCc1ccccc1)c1cccc(Br)c1	2.4	2.8	8.4	3.7	-1.1	·
NC(=O)C1(N2CCCCC2)CCN(C2CC(=O)NC2=O)CC1 (stereo not given)	31.4*	-4.6	-3.1	-1.3	-1.3	-5.9
CC(C)(C)c1ccc(C(=O)OCc2c(-c3ccccc3)ncc3ccccc23)cc1	30.5*	-10.0	12.7	-3.7	0.0	-12.8
CCCCCCCCN1C(=O)[C@H](CC(=O)NCCCOC)C[C@@]2(C(=O)OC)CC(C)(C)CC=C12	32.7*	·	·	·	·	20.0
O=C(CNc1cccc2ccccc12)N/N=C/C(Br)=C/c1ccccc1	82.4*	-5.3	25.0	6.6	2.6	-13.4
COc1ccc(/C=N/Nc2ncnc(Cl)c2N)cc1OC	-2.0	-2.7	15.6	-0.1	2.0	·
Cc1ccc(C)c(-n2c3nc(=O)[nH]c(=O)c-3cc3cc([N+](=O)[O-])ccc32)c1	79.1*	-3.8	24.7	4.2	-0.4	3.5
CCn1c2c(n(C(C)=O)c1=O)C[C@@H](c1ccccc1)[C@@H](C)[C@@H](C(=O)N1CCCC1)C2	10.9	·	·	·	·	·
COC(=O)C1=C(C)N(Cc2cccc(C(F)(F)F)c2)C(=NCc2ccc(OC)cc2)NC1c1cccc(F)c1 (stereo not given)	35.0*	·	·	·	·	3.7
CC(=O)N(Cc1ccc(F)cc1)C1=C(NCCc2ccccc2)C(=O)c2ccccc2C1=O	86.8*	99.9	10.7	-3.8	-4.5	62.7*
COC(=O)C1=C(C)N(Cc2cccc(C(F)(F)F)c2)C(=NCC2CC2)NC1c1cccc(C(F)(F)F)c1 (stereo not given)	22.9	·	·	·	·	·
Cc1cc(N2C(=O)C(O)=C(C(=O)c3cc4ccccc4o3)C2c2cccc(Br)c2)no1 (stereo not given)	31.6*	14.2	14.7	8.4	2.7	18.2
CC(C)(C)c1ccc(-c2cc(NC(=O)Cc3c[nH]c4ccccc34)ccc2Nc2cccnc2)cc1	22.6	·	·	·	·	·
O=C(NCCc1ccccc1)OCc1cn(Cc2ccccc2C(F)(F)F)nn1	-3.2	·	·	·	·	·
Cc1ccc(/C=N/Nc2nncn2N)cc1	87.2*	95.7	4.7	-11.8	0.9	-17.1
Cc1oc2ccc(OC(=O)N(C)C)cc2c1C(=O)OC(C)C	-1.9	14.6	2.9	1.5	3.1	·
Oc1cc2ccccc2cc1-c1n[nH]c(=S)o1	5.5	-1.8	17.6	1.9	6.4	·
CCCc1cc(=O)[nH]c(SCC(=O)Nc2cc(S(=O)(=O)N(CC)c3ccccc3)ccc2Cl)n1	35.5*	-9.3	6.0	-1.0	4.7	10.9
COC(=O)C1(C(=O)OC)C[C@H](/C=C/c2ccccc2)N(Cc2ccccc2OC)[C@@H]1c1ccc(F)cc1	31.2*	·	·	·	·	-6.0
